# Data published in the supplement of paper PMC6555819.
# Columns and labels:
# Assay in all cases: PBM binding z-score (relative to random genomic background probes); higher = stronger binding; sequences stand for … in GC…GCGATTGACAGCGTAGAATGAAGG
# [1] = test system: FXR:RXRa (NR concentration 270 nM, RXRa partner concentration 90 nM)
# How it was run: (§1)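 Custom Agilent 4×180K protein-binding microarrays carried double-stranded probes. Their 34-nt variable regions held direct-repeat seeds, single-nucleotide variants, half-site ablations and random human genomic background sequences. Arrays were incubated 1 h with ligand-free nuclear receptor dimers in PBS pH 7.4, 2% milk, 0.02% Triton X-100, 1 mM DTT, 0.2 mg/mL BSA and 0.4 mg/ml salmon testes DNA. Antibodies against each partner (one per run) detected binding, and scanned fluorescence was regression-normalized. Binding z-scores use random background probes as reference.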
# [2] = test system: LXRa:RXRa (NR concentration 270 nM, RXRa partner concentration 90 nM)
# How it was run: as §1
# [3] = test system: LXRa homodimer (NR concentration 270 nM)
# How it was run: as §1
# [4] = test system: LXRb:RXRa (NR concentration 270 nM, RXRa partner concentration 90 nM)
# How it was run: as §1
# [5] = test system: LXRb homodimer (NR concentration 270 nM)
# How it was run: as §1
# [6] = test system: PPARa:RXRa (NR concentration 270 nM, RXRa partner concentration 90 nM)
# How it was run: as §1
# [7] = test system: PPARg:RXRa (NR concentration 180 nM, RXRa partner concentration 90 nM)
# How it was run: as §1
# [8] = test system: PPARg:RXRa 270nM:90nM, anti-RXR (NR concentration 270 nM, RXRa partner concentration 90 nM)
# How it was run: as §1
# [9] = test system: PPARg:RXRa 30nM:10nM, anti-RXR (NR concentration 30 nM, RXRa partner concentration 10 nM)
# How it was run: as §1
# [10] = test system: PPARg:RXRa 90nM:30nM, anti-RXR (NR concentration 90 nM, RXRa partner concentration 30 nM)
# How it was run: as §1
Sequence,PBM binding z-score [1],PBM binding z-score [2],PBM binding z-score [3],PBM binding z-score [4],PBM binding z-score [5],PBM binding z-score [6],PBM binding z-score [7],PBM binding z-score [8],PBM binding z-score [9],PBM binding z-score [10]
CGAACTTGGTCATCCAGGACAGTGAATACATTGA,0.205,-0.0973,-0.0371,-0.13,-0.606,0.208,0.624,-0.0338,0.133,-0.228
CGTCCAAGGTCAAGGTCAGTGGAAGAGACTCGAA,7.57,5.46,1.22,4.68,0.505,5.89,6.29,6.3,2.6,5.24
CCTAGCAGGCCAATCTGGGTCACTCATGGCTTGA,0.761,0.933,-0.409,0.376,-1.09,2.62,1.75,1.93,0.0126,0.944
CAAACTAGGTCAAAGTCAAAGTCGGTTTGTGCCA,4.66,3.77,0.899,2.64,1.02,5.18,8.68,7.7,6.17,8.03
CGTCCAAGGTCAGCAGGTCAGGGAAAGCGACGTG,5.75,3.75,0.358,3.11,-0.252,4.79,4.23,4.7,1.38,3.21
GCGCGGAGGACAAGGTCAGAGCTTTGTCCGTAGA,1.64,1.37,-0.378,1.01,-1.25,2.27,0.135,1.16,-0.943,0.36
ATCTCTAGGTAAAGATAATTCAGTGAATGCAAAT,0.311,0.4,0.217,0.485,0.372,0.312,0.908,0.48,0.443,0.348
TTACCAAGGTGAGCTGAGGTCGTTTATCCAACTC,2.17,1.37,-0.142,0.978,-0.227,1.61,-0.0022,0.829,-0.0958,0.644
CCTACTGGGCCATTCAGAAGTCATTGATCATATG,-0.391,-0.415,-0.186,-0.497,-0.171,0.968,0.302,0.341,-0.166,-0.00895
ATCGAAAGGTCGACGAGGTGAGCATACACCGTTT,4.55,3.16,0.0611,2.6,0.486,4.14,2.93,3.33,0.968,2.23
ATCTCTATGTAAGACTCAGTTCAGTGAAGAACGC,-0.0618,0.138,0.304,-0.0643,0.391,-0.231,0.076,-0.0831,-0.162,-0.281
CTCGAAAGGTCGTGCTCTGGTGAGTATACCAAAC,4.94,3.65,0.255,3.52,0.0875,4.94,2.33,3.59,0.836,2.12
ATCGAAAGGACGTGAGGTGAGTATACAGAAAGGC,-0.29,-0.461,-0.29,-0.468,-0.162,-0.116,0.724,-0.318,0.185,-0.252
CAGACTAGGTCACCGGAAGGTCAAAGTCCGCATG,5.95,5.63,4.26,5.14,0.786,5.42,7.82,7.03,3.63,6.35
GCAGACAGTTGAAACGCAGGTAACTCAGGGTGGC,-0.0356,-0.382,-0.506,-0.476,-0.589,-0.162,0.287,-0.573,-0.78,-0.65
ATACCAAGGTGATCCTGAGGTCGTTGATACTAAC,2.37,2.1,0.935,1.98,0.354,2.1,0.744,0.547,0.147,0.197
TCGAGTAGGTTACCAATGGAGCATTCAGCTTTCT,-0.291,0.37,-0.758,-0.00248,-1.32,0.92,0.264,1.16,1.33,1.08
CAGCCTAAGTCAGGGCCAGTATAGGAGGAACGTT,-0.194,-0.51,-0.309,-0.69,-1.28,-0.483,0.0918,-0.709,-0.0751,-0.475
ATCTCTAGGTAACAAGTACAGTGAAAGAGAGGAC,0.404,0.297,0.245,-0.0374,0.894,0.308,1.33,1.36,0.696,1.02
TCATGTAGGTAATACAGGTGAAAGTCGGCATCTA,0.0966,0.506,0.125,0.469,-0.485,1.63,1.15,1.94,2.84,2.25
CTACCAAGGTGAACAAGGTCGTTGATTACTATTC,1.47,1.38,0.19,1.91,-0.383,2.45,1.12,1.4,0.0996,0.622
ACTAGCAGGCCATGGGTCACTCAAGATTAGTCCG,0.425,0.807,-0.304,0.694,-0.564,2.85,4.82,5.14,4.15,5.31
TCTTGTAGATCTATAGAGGTTAAGAAAGTGCGCT,0.449,3.17,0.171,1.78,-0.194,1.81,0.274,1.62,2.58,2.23
TCTCGGAGGACACGAAAGGTCAGGGCTCGACATC,3.31,3.84,3.08,3.5,0.0689,3.95,1.6,2.91,2.57,2.76

Sequence,PBM binding z-score [1],PBM binding z-score [2],PBM binding z-score [3],PBM binding z-score [4],PBM binding z-score [5],PBM binding z-score [6],PBM binding z-score [7],PBM binding z-score [8],PBM binding z-score [9],PBM binding z-score [10]
GCTAGTTGGTTAGTAAAAGGTCACACACCGGTCG,2.97,4.33,4.85,4.1,1.08,4.6,2.08,3.55,1.87,3.47
CGAACTAGGTCAAGGACAATGAATCTCCGCACGC,3.47,2.4,0.0804,1.37,-0.174,4.72,7.83,6.69,4.46,6.15
CCTTACGGGTCATTCCAGGTTATAGCATCGGAGT,6.28,7.32,2.01,4.7,0.548,4.94,3.32,4.21,1.14,2.4
ATCTCTAGGTAAACAAGTTCAGTGAATGCCGAAC,0.431,1.06,1.16,0.55,0.583,1.04,0.677,0.774,0.448,0.709
TCATATAGGTAAACAGGTGAACGTCCGTAAGTTA,1.03,1.3,0.422,1.09,-0.0806,2.56,2.7,3.48,4.2,3.9
CATACAGGGTCAGCTAGGCCAGAGCAGGGACGGC,4.49,3.07,-0.271,2.11,0.561,4.35,3.33,3.05,0.789,1.85
ATCTCTAGGTAACTAGTTCAGTGAAAGAGAGGAC,0.133,0.11,-0.0189,0.143,0.75,0.794,0.87,0.974,0.417,0.722
CAAACTAGGTCACGAAAGCTCAAAGTCGAATGAC,4.45,3.66,0.551,2.56,0.287,5.46,9.27,7.24,5.74,7.12
TAGAGTAGGTTAGGGGCATTCAGAATGGCGTCGA,0.854,0.929,0.289,1.66,2.45,2.24,2.29,3.01,1.48,2.6
TCGAGTAGGTTAGTCGGGGCATTTAGCCAACATA,0.338,0.346,-0.167,0.722,-0.677,0.819,-0.0847,0.976,1.17,1.04
GCGACTGGGGCAAAGCAGGTTACCAAAAGGTTGG,0.475,0.517,-0.168,0.19,-1.32,1.78,1.11,1.55,-0.194,0.774
CCAACTAGGTCACGAAAGGTCAAAGTCGAATGAC,7.46,8.21,7.89,7.27,2.78,6.63,9.92,8.01,5.92,8.18
TGTCCAAGTTCAAAGGTAACGTAAGTATCCACAC,4.56,4.49,1.09,3.06,0.689,4.29,4,4.65,2.1,4.16
CCGACTGCGGCAGAAAGGTTACCATACCATCCGG,0.417,0.665,-0.0134,1.08,-0.692,1.85,1.33,2.53,0.645,2.19
TCTCGGAGGACAAGAAAGGTCAGAGCTCGACATC,2.65,3.41,2.12,2.65,-0.275,3.37,0.803,2.26,2.52,2.37
TCTGCCAGGTCAGTTGGTCAGCTAACGAGCTGCC,1.42,0.919,-0.414,0.653,0.604,1.61,-0.0729,1.28,1.13,0.918
CCTCGGAGGACCGAAGGTCAGAGCTGTCCGCTTT,0.789,1.42,-0.056,0.863,-1.03,1.61,-0.382,1.16,-0.716,0.325
GATACCGGGTCAAGGCCAGAGTACGCGTATTGAT,4.87,2.87,-0.172,2.45,-1.08,5.08,5.25,4.57,1.31,3.21
GGAACGTGGGCAAGTTGATAGCAGAGTTTGATGG,-0.957,-0.763,-0.666,-0.678,-0.982,-0.579,0.382,-0.458,-0.337,-0.422
CAAACTAGGTTACCGGAAGGTCAAAGTCCGCATG,4.06,5.04,4.5,4.05,1.13,4.85,6.22,5.55,2.78,4.83
AATACAAGGTCACTAGGCCAGAGTAGGTACGAAT,7.35,6.14,4.32,4.79,2.19,6.29,8.24,6.63,3.8,6.05
TAGCCTAGGTCATGCGGGCCAGTTTAGTGTCGGC,3.92,3.15,0.212,1.71,-0.269,3.27,1.32,2.02,-0.211,1.01
TCTAGTTGGTCACGGAGTTCACACACGACGGGTA,1.65,2.17,2.34,1.88,0.263,2.63,1.88,2.66,3.07,2.99
TGAATGAGGTTATAAGATCAAGGAACGTTGCAAA,1.48,1.44,-0.207,0.961,0.00759,3.01,1.79,2.39,1.08,1.89
